Data as given in PubChem BioAssay (NCI).
The panel holds about 83,000 compounds, 20% with a hit somewhere; the sample as a whole holds those more often.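 Assay: single dose, 48 h. Readout: percent growth (0 = no net growth; negative = cell death). Active: <10.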 A number with no mark means an inactive call. The source made the active and inactive calls.

Assays:
Assay in all cases: NCI-60 one-dose screen, 48 h (100 = growth as untreated, 0 = no growth, -100 = all killed)
Conditions in all cases: 10 µM unless noted
NCI-H23 lung = tested on: NCI-H23 lung
NCI-H226 lung = tested on: NCI-H226 lung
NCI-H322M lung = tested on: NCI-H322M lung
HOP-62 NSCLC = tested on: HOP-62 NSCLC
NCI-H460 lung = tested on: NCI-H460 lung
HOP-92 NSCLC = tested on: HOP-92 NSCLC
NCI-H522 lung = tested on: NCI-H522 lung
A549/ATCC NSCLC = tested on: A549/ATCC NSCLC
786-0 renal = tested on: 786-0 renal
COLO 205 colon = tested on: COLO 205 colon
DU-145 prostate = tested on: DU-145 prostate
K-562 leukemia = tested on: K-562 leukemia
MALME-3M melanoma = tested on: MALME-3M melanoma
MDA-MB-231 breast = tested on: MDA-MB-231 breast
RXF 393 renal = tested on: RXF 393 renal
SF-268 CNS = tested on: SF-268 CNS
SF-295 CNS = tested on: SF-295 CNS
SF-539 CNS = tested on: SF-539 CNS
UACC-257 melanoma = tested on: UACC-257 melanoma
M14 melanoma = tested on: M14 melanoma

SMILES	growth (NCI-H23 lung)	growth (NCI-H226 lung)	growth (NCI-H322M lung)	growth (HOP-62 NSCLC)	growth (NCI-H460 lung)	growth (HOP-92 NSCLC)	growth (NCI-H522 lung)	growth (A549/ATCC NSCLC)	growth (786-0 renal)	growth (COLO 205 colon)	growth (DU-145 prostate)	growth (K-562 leukemia)	growth (MALME-3M melanoma)	growth (MDA-MB-231 breast)	growth (RXF 393 renal)	growth (SF-268 CNS)	growth (SF-295 CNS)	growth (SF-539 CNS)	growth (UACC-257 melanoma)	growth (M14 melanoma)
O=C(COc1ccc(NC(=O)Nc2ccc(Cl)c(Cl)c2)cc1)N=Nc1c(O)[nH]c2ccccc12	-43.7% (active)	-34.7% (active)	28%	-53.1% (active)	-63.4% (active)	-41% (active)	-42.8% (active)	-36.3% (active)	-71.9% (active)	-41.7% (active)	-42.7% (active)	5.06% (active)	-79.3% (active)	-66.8% (active)	-52.7% (active)	-5.94% (active)	-48.9% (active)	-86.3% (active)	-44.5% (active)	-76.5% (active)
CCN(CC)c1ccnc(CNCCSC(c2ccccc2)(c2ccccc2)c2ccc(C)cc2)c1	-78.7% (active)	-73.3% (active)	-10.4% (active)	-89.5% (active)	-79.6% (active)	-83.9% (active)	-80.3% (active)	-86.8% (active)	-93.1% (active)	-76.6% (active)	-59.7% (active)	-45.1% (active)	-93.1% (active)	-97.7% (active)	-87.5% (active)	-55.8% (active)	-97% (active)	-97.5% (active)	-90.1% (active)	-87.2% (active)
Cn1cc(-c2nnc(N)nc2-c2c[nH]c3ccc(F)cc23)c2cccnc21	53.7%	72.4%	71%	49.2%	18%	92.8%	20.4%	47.6%	47.2%	26.9%	80.2%	15.7%	44.8%	51.6%	65.4%	61%	25.6%	47.2%	72.7%	
CC(C)c1sc(NC(=O)c2cc(NC(=O)c3cc(NC(=O)c4cscn4)cn3C)cn2C)nc1C(=O)NCCCN(C)C	-22.3% (active)	-54% (active)	19.9%	16.1%	89.9%	-22.9% (active)	-74.8% (active)	105%	64.8%	-63% (active)	16.4%	8.89% (active)	-51.7% (active)	-33.3% (active)	-47.2% (active)	16.3%	58.7%	-33.6% (active)	7.52% (active)	
Cc1cc2nc3c4ccccc4n(CCNCCN(C)C)c3nc2cc1C	31.2%	53.3%	36.3%	45.3%	5.46% (active)	10.5%	17.7%	20.4%	20.4%	-71.5% (active)	17.2%	0.435% (active)	-96.6% (active)	1.93% (active)	-34.7% (active)	42.5%	20.2%	-79.8% (active)	-72.8% (active)	-79.9% (active)
COc1cc2c(c(OC)c1OC)C(=O)CC(c1cccc(NC(=O)c3cc(NC(=O)[C@@H](N)CO)ccc3C)c1)O2 (stereo partly drawn)	112%	103%	108%	108%	123%	114%	93%	102%	107%	131%	119%	91.4%	103%	111%	119%	111%	101%	99.7%	104%	119%
COc1ccc(C(=O)/C=C/c2ccc(OCc3ccccc3)c(OC)c2)cc1OC	27.1%	79.1%	15.7%	35.3%	5.57% (active)	38.3%	11.3%	14.4%	35.9%	51.5%	7.25% (active)	10.5%	71.5%	13%	24.2%	32.6%	25.8%	-37.9% (active)	58.9%	62.3%
CC1(C)CC[C@]2(C(=O)Nc3ccc(F)cc3)CC[C@]3(C)C(=CCC4[C@@]5(C)C[C@@H](O)[C@H](O)[C@@](C)(CO)C5CC[C@]43C)C2C1 (stereo partly drawn)	49.8%	25.5%	72.7%	58.6%	30.8%	-1.23% (active)	32.8%	28.5%	51.1%	0.244% (active)	59.7%	18%	60.7%	27.8%	-6.8% (active)	52.6%	26.1%	49.7%	27.7%	46.6%
